Active and inactive are the calls of the source.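 The calls were made as follows, unless noted: active = a full or partial loss of lipid-probe fluorescence in the fish gall bladder, intestine or both, judged by eye; inactive = no fluorescence loss, or compound toxic to the fish.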
Assays:
[1] = inhibitors of TNFa-induced NFkB p65 translocation, primary screen, imaging, HUVEC, MLSMR starter and 10KST1 sets (AID 438;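 active = inhibition above 20% together with a positive visual image hit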;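 also: compound added about 3h40 before a 20 min TNFalpha stimulation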;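 as to inhibition: signal is the nuclear over cytoplasmic p65 intensity ratio per well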); details: HUVEC TNFa-induced p65 nuclear translocation; cell count: measured here: nuclei count (cytotoxicity indicator), at 2.08 µM; inhibition: at 2 µM, stronger effect = higher value, 0% TNFa-plus-vehicle, 100% no-TNFa wells
[2] = endothelial E-selectin expression blockers – imaging, HUVEC, immunofluorescence, MLSMR starter and 10KST1 sets, primary screen (AID 487;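 active = visually confirmed hit in the image check and inhibition above 20%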;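 as to inhibition: signal is fraction of cell area covered by stained E-selectin grains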;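 as to nuclei count: 100% = median nuclei count of all wells on the same plate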); details: HUVEC TNFalpha-induced E-selectin immunofluorescence imaging, at 2 µM; inhibition: stronger effect = higher value; nuclei count: measured here: cell number, toxicity
[3] = Primary imaging screen for DUSP6 inhibitors that restore phospho-Erk in transfected HeLa cells, chemical complementation (AID 609;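 active = compounds giving at least 50% inhibition in the cell-based MKP-3 phosphatase rescue imaging test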;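 as to inhibition: phospho-Erk level distribution per well compared with pooled transfected vehicle control wells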); details: HeLa MKP-3 transfected, phospho-Erk imaging KS statistic, at 10 µM, cells stimulated with TPA for 15 min
[4] = molecular target: Dual specificity protein phosphatase 6 (Homo sapiens) (UniProt Q16828); assay: as above; details: HeLa MKP-3 transfected, phospho-Erk imaging KS statistic; at 10 µM; stronger effect = higher value; cells stimulated with TPA for 15 min
Dual specificity protein phosphatase 6 (Homo sapiens), sequence (Q16828 whole entry, looked up): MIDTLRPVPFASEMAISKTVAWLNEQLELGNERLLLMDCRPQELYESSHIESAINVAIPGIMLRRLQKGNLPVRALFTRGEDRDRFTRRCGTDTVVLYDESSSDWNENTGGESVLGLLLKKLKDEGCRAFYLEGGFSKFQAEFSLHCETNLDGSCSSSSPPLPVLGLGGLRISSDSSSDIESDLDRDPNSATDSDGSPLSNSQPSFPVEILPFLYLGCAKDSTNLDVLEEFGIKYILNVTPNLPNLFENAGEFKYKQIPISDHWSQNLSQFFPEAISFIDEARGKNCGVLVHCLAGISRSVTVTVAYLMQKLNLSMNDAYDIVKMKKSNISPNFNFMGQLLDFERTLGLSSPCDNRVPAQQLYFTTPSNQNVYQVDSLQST

[5] = molecular target: Voltage-gated potassium channel subunit beta-2 (Rattus norvegicus) (UniProt P62483); assay: inhibitors of rat Kvbeta2 reductase activity – biochemical, NADPH fluorescence, primary screen (AID 622;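 active = fluorescence slope higher than the sample average by over 3 SD, cut at about -0.22 in these data, passing the limit was not always enough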;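 also: slope of raw intensity against log time taken from 70 to 1610 s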); details: recombinant KvBeta, 4-cyanobenzaldehyde reduction, at 10 µM, stronger effect = higher value
Voltage-gated potassium channel subunit beta-2 (Rattus norvegicus), sequence (P62483 whole entry, looked up): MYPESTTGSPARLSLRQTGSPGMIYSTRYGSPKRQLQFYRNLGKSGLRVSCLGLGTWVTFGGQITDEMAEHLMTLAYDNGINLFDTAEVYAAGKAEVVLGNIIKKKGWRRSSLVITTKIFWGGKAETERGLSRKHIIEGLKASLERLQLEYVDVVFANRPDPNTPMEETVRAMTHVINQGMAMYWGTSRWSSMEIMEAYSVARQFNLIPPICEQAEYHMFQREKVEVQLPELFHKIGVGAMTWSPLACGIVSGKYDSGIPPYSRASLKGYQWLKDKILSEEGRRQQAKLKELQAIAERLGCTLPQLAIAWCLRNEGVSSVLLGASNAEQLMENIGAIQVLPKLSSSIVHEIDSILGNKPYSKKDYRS

[6] = molecular target: Voltage-gated potassium channel subunit beta-2 (Rattus norvegicus) (UniProt P62483); assay: enhancers of rat Kvbeta2 NADPH turnover – biochemical, NADPH fluorescence, primary screen (AID 623;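 active = NADPH fluorescence slope more negative than the mean of all samples by about 3 SD, 99.7% confidence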;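 also: fluorescence intensity change per second fitted from 20 to 320 s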); details: Recombinant KvBeta, NADPH fluorescence decrease slope, 10 min; at 10 µM; stronger effect = lower value
[7] = molecular target: Muscarinic acetylcholine receptor M4 (Homo sapiens) (UniProt P08173); assay: M4-linked GIRK flux change, two-sided – cell-based, HEK293 M4/GIRK, thallium flux, BTC-AM, M4 allosteric agonist project, primary screen (AID 625;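 active = fluorescence slope after compound addition differing from the mean of all tested samples at 99.7% confidence, mostly higher but some lower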;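 also: thallium influx through GIRK channels coupled to M4 in HEK293 cells with BTC-AM dye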); details: at 10 µM, actives lie on both sides
Muscarinic acetylcholine receptor M4 (Homo sapiens), sequence (P08173 whole entry, looked up): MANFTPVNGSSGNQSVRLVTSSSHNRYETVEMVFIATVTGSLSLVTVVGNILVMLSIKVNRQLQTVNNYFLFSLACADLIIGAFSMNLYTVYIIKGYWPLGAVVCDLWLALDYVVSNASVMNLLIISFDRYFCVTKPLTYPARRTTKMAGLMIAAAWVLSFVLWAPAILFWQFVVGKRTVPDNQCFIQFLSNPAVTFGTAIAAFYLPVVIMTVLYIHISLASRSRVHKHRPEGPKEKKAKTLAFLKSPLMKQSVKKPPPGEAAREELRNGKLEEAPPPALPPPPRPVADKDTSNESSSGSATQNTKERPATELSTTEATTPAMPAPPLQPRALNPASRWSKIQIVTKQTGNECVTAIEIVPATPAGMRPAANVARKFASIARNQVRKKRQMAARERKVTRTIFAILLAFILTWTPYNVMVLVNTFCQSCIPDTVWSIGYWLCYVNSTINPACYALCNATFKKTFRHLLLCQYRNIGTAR

[8] = inhibitors of larval lipid processing in zebrafish, primary screen, whole organism, PED6 fluorescence, gall bladder and intestine (AID 686); details: Zebrafish larvae PED6 lipid processing, fluorescence scoring; screened at 20 µM (by protocol);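 also: larvae 5 to 7 days old with five fish per well; signal comes from phospholipase A2 cleavage of quenched PED6 carried via bile; overnight exposure to compound and PED6 before scoring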
[9] = loss of swimming-algae plug formation – whole organism, Chlamydomonas reinhardtii, WT vs cilia-less mutant, absorbance, 96-well, primary screen (AID 463189;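 active = inhibition at or above 50% relative to wild type and mutant plate controls; inactive = inhibition below 50%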;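 also: 0% = wild type cc124 cells in DMSO and 100% = ciliumless bld1 mutant cells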); details: Chlamydomonas reinhardtii gravitaxis, OD600 absorbance, 2 days; at 10 µM; stronger effect = higher value
[10] = measured here: cell density z-score
[11] = measured here: nuclear c-Myc green intensity z-score
[12] = measured here: nuclear pErk red intensity z-score, stronger effect = higher value

SMILES | cell count [1] | inhibition [1] | inhibition [2] | nuclei count [2] [%] | z-score [3, 10] | z-score [3, 11] | z-score [3, 12] | inhibition [4] | fluorescence slope [5] | NADPH fluorescence slope [6] | fluorescence slope [7] | outcome [8] | inhibition [9]
COc1ccc2c(c1OC)C(=O)N1c3ccccc3C(=O)N(c3ccccc3F)C21 (stereo not drawn) | 708 | -7.9% (inactive) | -37.7% (inactive) | 134 | 0.797 | -1.74 | -0.312 | 5.35% (inactive) | -0.444 (inactive) | -5.7e-05 (inactive) | 0.00636 (inactive) | inactive | 3.94% (inactive)
Cc1cc2nncn2c(Cc2ccccc2)n1 | 407 | -7.4% (inactive) | -152% (inactive) | 183 | -1.1 | 0.267 | 0.816 | -6.59% (inactive) | -0.428 (inactive) | -0.000108 (inactive) | 0.00485 (inactive) | inactive | -3.56% (inactive)
O=C(COc1ccc(Cl)cc1)Nc1ccccc1CO | 590 | -0.5% (inactive) | -9.8% (inactive) | 120 | 1.01 | 0.534 | -0.247 | 5.42% (inactive) | -0.435 (inactive) | -0.000143 (inactive) | 0.00526 (inactive) | inactive | -8.26% (inactive)
CCOC(=O)C1=C(C)N=C2SC(C)C(=O)N2C1c1ccc(C(=O)OC)cc1 (stereo not drawn) | 701 | 2.4% (inactive) | -69.3% (inactive) | 146 | -0.735 | 0.0686 | 1.13 | 15% (inactive) | -0.428 (inactive) | -2.7e-05 (inactive) | 0.00536 (inactive) | inactive | -2.25% (inactive)
N#CCSc1nc2c(c(=O)n1Cc1ccco1)C1(CCCC1)Cc1ccccc1-2 | 500 | -2.6% (inactive) | -97.3% (inactive) | 150 | 0.3 | 0.666 | -0.907 | 13.9% (inactive) | -0.397 (inactive) | -2.2e-05 (inactive) | 0.00897 (inactive) | active; weak signal in gallbladder and intestine | -7.4% (inactive)
CCOc1ccc(NC(=O)CSC2=C(C#N)C(c3ccc4c(c3)OCO4)CC(=O)N2)cc1 (stereo not drawn) | 639 | 0.6% (inactive) | 75.3% (inactive) | 140 | 0.00899 | -0.0485 | -0.833 | -6.06% (inactive) | -0.47 (inactive) | -5.2e-05 (inactive) | 0.00582 (inactive) | inactive | 14.4% (inactive)
Cc1ccc(-n2ncc3c(N4CCC(C(N)=O)CC4)ncnc32)c(C)c1 | 525 | -15.6% (inactive) | -31.1% (inactive) | 113 | -0.735 | 0.453 | -0.332 | 7.42% (inactive) | -0.391 (inactive) | -3.9e-05 (inactive) | 0.0065 (inactive) | inactive | 42.2% (inactive)
CC(C)OCCCNc1ncnc2c1cnn2-c1ccccc1 | 571 | -10.1% (inactive) | 45.3% (inactive) | 117 | 0.477 | 1.09 | -0.0471 | 15.4% (inactive) | -0.377 (inactive) | -5.1e-05 (inactive) | 0.00537 (inactive) | inactive | 18.2% (inactive)
O=C1C(=O)N(Cc2cccnc2)C(c2ccccn2)/C1=C(/O)c1ccc(Br)cc1 (stereo not drawn) | 486 | -5.3% (inactive) | -24.5% (inactive) | 156 | 1.28 | -0.786 | -0.613 | 4.37% (inactive) | -0.457 (inactive) | -4.3e-05 (inactive) | 0.00516 (inactive) | inactive | -1.46% (inactive)
CN(CCOC(=O)c1ccc2c(c1)OCCO2)Cc1ccccc1 | 661 | -16.5% (inactive) | -9.5% (inactive) | 184 | 0.691 | -0.671 | 1.4 | 5.35% (inactive) | -0.472 (inactive) | -0.000111 (inactive) | 0.00763 (inactive) | inactive | 69.7% (active)
O=C(NCc1ccco1)c1ccc(=O)[nH]n1 | 578 | 3.8% (inactive) | -71.8% (inactive) | 91.1 | 0.426 | -0.894 | -1.39 | 28.1% (inactive) | -0.539 (inactive) | -4.2e-05 (inactive) | 0.00665 (inactive) | inactive | 29.4% (inactive)
CCC(=O)Nc1nc(C)c(Oc2ccccc2)c(=O)[nH]1 | 696 | -5.5% (inactive) | 34.5% (inactive) | 151 | -0.359 | -0.286 | 0.522 | -9.53% (inactive) | -0.412 (inactive) | -4.2e-05 (inactive) | 0.00483 (inactive) | inactive | 2.71% (inactive)
COC(=O)CC(=O)Cc1nc(N)nc(Nc2ccc(C)c(C)c2)n1 | 628 | 1.8% (inactive) | -16.8% (inactive) | 133 | 0.15 | 0.484 | 0.858 | -0.233% (inactive) | -0.442 (inactive) | -3e-05 (inactive) | 0.00526 (inactive) | inactive | 1.81% (inactive)
N#Cc1c(NCCN)nc(NCc2ccccc2)c2c1CCN(Cc1ccccc1)C2 | 566 | 3% (inactive) | -151% (inactive) | 145 | 0.625 | -0.717 | 1.05 | 3.42% (inactive) | -0.466 (inactive) | -8.7e-06 (inactive) | 0.00448 (inactive) | active; weak signal in gallbladder and intestine | 15.7% (inactive)
COc1ccc(/C(O)=C2/C(=O)C(=O)N(c3nc(C)c(C)s3)C2c2ccco2)cc1 (stereo not drawn) | 611 | -12.5% (inactive) | -52.8% (inactive) | 196 | 1.1 | -0.551 | 1.3 | 12.7% (inactive) | -0.446 (inactive) | -5.8e-05 (inactive) | 0.00557 (inactive) | inactive | 0.492% (inactive)
COC(=O)CC1=C(C(=O)OC)C(c2cccc(OCC(N)=O)c2)C(C#N)=C(N)O1 (stereo not drawn) | 723 | -1% (inactive) | -67.7% (inactive) | 186 | -1.4 | 0.109 | 1.84 | 27.5% (inactive) | -0.432 (inactive) | -7e-05 (inactive) | 0.00612 (inactive) | inactive | 12% (inactive)
COc1cccc(CNc2ncc(Br)cc2Br)c1O | 474 | -5.4% (inactive) | -263% (inactive) | 170 | -1.34 | 0.935 | 2.04 | -5.62% (inactive) | -0.439 (inactive) | -4.8e-05 (inactive) | 0.0052 (inactive) | inactive | 5.51% (inactive)
Cc1cccn2c(=O)c3cc(C(N)=S)c(=N)n(CCCOC(C)C)c3nc12 | 637 | -5.4% (inactive) | -92.7% (inactive) | 153 | 1.81 | -0.956 | -1.49 | 12.7% (inactive) | -0.447 (inactive) | -3.3e-05 (inactive) | 0.00286 (inactive) | inactive | 145% (active)
CC(=O)/C(C#N)=C1\NC(=O)C(Cc2ccccc2)S1 (stereo not drawn) | 574 | -16.2% (inactive) | 5.4% (inactive) | 183 | 0.151 | 0.495 | 0.071 | -8.59% (inactive) | -0.425 (inactive) | -6.1e-05 (inactive) | 0.00604 (inactive) | inactive | 3.86% (inactive)
CN(CCCCCNC(=O)/C=N/O)Cc1ccccc1 | 661 | -11.4% (inactive) | -47.5% (inactive) | 99.4 | -0.0258 | 0.279 | -0.452 | 5.35% (inactive) | -0.537 (inactive) | -6.5e-05 (inactive) | 0.00725 (inactive) | inactive | 27.9% (inactive)
N#C/C(C(=O)NCc1ccco1)=C1/SC(Cc2ccc(Cl)cc2)C(=O)N1c1ccccc1 (stereo not drawn) | 633 | -0.2% (inactive) | -35.3% (inactive) | 104 | 0.196 | -0.248 | -0.52 | -9.53% (inactive) | -0.428 (inactive) | -5.4e-05 (inactive) | 0.00683 (inactive) | inactive | 2.21% (inactive)
Cn1c(=O)c2c(nc(NCc3ccco3)n2Cc2ccc(Cl)cc2Cl)n(C)c1=O | 644 | 3.3% (inactive) | -21.8% (inactive) | 104 | -0.0402 | -0.421 | 0.466 | 12.8% (inactive) | -0.405 (inactive) | -1.9e-05 (inactive) | 0.00546 (inactive) | inactive | -11.8% (inactive)
CCOC(=O)C(C)Sc1nc(-c2cccs2)ccc1C#N (stereo not drawn) | 657 | 0.6% (inactive) | 29.6% (inactive) | 189 | -1.44 | 0.836 | 0.563 | -7.86% (inactive) | -0.427 (inactive) | -5.7e-05 (inactive) | 0.00531 (inactive) | inactive | 4.31% (inactive)
CCOC(=O)c1[nH]c2ccc(OC)cc2c1NC(=O)CCN1CCc2ccccc2C1 | 515 | -5.3% (inactive) | -124% (inactive) | 136 | -0.0545 | -2.02 | 1.46 | 3.42% (inactive) | -0.323 (inactive) | -3.8e-05 (inactive) | 0.00491 (inactive) | inactive | -5.17% (inactive)
CC(C)Cc1[nH]c(=O)c(C#N)c2c1COC(C)(C)C2 | 568 | -11.1% (inactive) | -69.9% (inactive) | 141 | 0.028 | -0.951 | -0.389 | -13.3% (inactive) | -0.43 (inactive) | -5.3e-05 (inactive) | 0.00369 (inactive) | inactive | 23.1% (inactive)
Cc1cc(=O)[nH]c(COc2ccccc2)n1 | 687 | -9.9% (inactive) | -104% (inactive) | 162 | 0.188 | 0.603 | 0.438 | 3.49% (inactive) | -0.432 (inactive) | -2e-05 (inactive) | 0.00544 (inactive) | inactive | -9.35% (inactive)

Reference: PubChem BioAssay
